Experimental findings from PubChem BioAssay (EPA / NIEHS) are described below.

SMILES strings stand for the structures. Results filed as inconclusive are left out. The source made the active and inactive calls. Rule for the calls, unless noted: active = hit-call score of the fitted dose curve at least 0.9, where 1 is the maximum; inconclusive = response in the unintended direction; inactive = score below 0.9.

Test [1] can be described thus: ATG_GLI_CIS: Attagene CIS-FACTORIAL HepG2 Assay for human Zinc Finger Protein GLI1 (AID 2282945; active = hit-call score of the fitted dose curve at least 0.9, where 1 is the maximum; inactive = score below 0.9). The conditions noted are these: HepG2, Attagene cis-factorial reporter mRNA, GLI element; actives raise or lower the signal. The gist of the method:
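Transiently transfected HepG2 cells report endogenous transcription factor activity via cis-element-driven reporter units. After 24 h compound exposure, reporter mRNA was measured by RT-PCR with capillary electrophoresis; bidirectional fitting against DMSO baseline.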

Test [2] in a line: ATG_GRE_CIS: Attagene CIS-FACTORIAL HepG2 Assay for human Glucocorticoid Response Elements (GRE) (AID 2282947; active = hit-call score of the fitted dose curve at least 0.9, where 1 is the maximum; inactive = score below 0.9). To be noted: HepG2 GRE cis-reporter, Attagene multiplex mRNA; actives raise or lower the signal. The gist of the method:
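Read-out: fluorescent reporter-transcript fragments separated by capillary electrophoresis after RT-PCR. Transiently transfected HepG2 cells carrying cis-element-driven reporter units were dosed for 24 h; gain or loss of signal fitted against DMSO control.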

Test [3] has as its target Hepatocyte nuclear factor 6 (Homo sapiens) (UniProt Q9UBC0). The experiment in a line: ATG_HNF6_CIS: Attagene CIS-FACTORIAL HepG2 Assay for human Hepatocyte Nuclear Factor 6 (HNF6) (AID 2282952; active = hit-call score of the fitted dose curve at least 0.9, where 1 is the maximum; inactive = score below 0.9). The conditions noted are these: HepG2 Attagene cis-factorial HNF6 reporter transcription; actives raise or lower the signal. The gist of the method:
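Endogenous transcription factor activity in human HepG2 liver cells was captured through cis-regulated reporter constructs. After 24 h treatment, reporter mRNA was measured by RT-PCR with capillary electrophoresis, and activity was fitted in both directions relative to DMSO.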

Test [4] is described as follows: ATG_PBREM_CIS: Attagene CIS-FACTORIAL HepG2 Assay for human Phenobarbital-responsive Enhancer Module (PBREM) (AID 2282955; active = hit-call score of the fitted dose curve at least 0.9, where 1 is the maximum; inactive = score below 0.9). The conditions noted are these: HepG2 PBREM cis-reporter, Attagene multiplexed transcription; actives raise or lower the signal. The gist of the method: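 Endogenous transcription factors in human liver HepG2 cells drive a PBREM cis-element reporter, whose transcript level after 24 h treatment is quantified by RT-PCR with capillary electrophoresis; activity fitted in both directions against DMSO.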

The nature of test [5]: ATG_SREBP_CIS: Attagene CIS-FACTORIAL HepG2 Assay for human Sterol Regulatory Element Binding (SREBP) (AID 2282962; active = hit-call score of the fitted dose curve at least 0.9, where 1 is the maximum; inactive = score below 0.9). The conditions noted are these: HepG2 Attagene cis-factorial SREBP reporter, mRNA; actives raise or lower the signal. Put shortly:
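Endogenous factor activity is measured in HepG2 through multiplexed reporter units under cis-element control. Following a 24 h incubation, reporter transcripts are reverse-transcribed, PCR-amplified and sized by capillary electrophoresis; activity is fitted in both directions relative to DMSO.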

Test [6] has as its target Signal transducer and activator of transcription 3 (Homo sapiens) (UniProt P40763). The experiment in a line: ATG_STAT3_CIS: Attagene CIS-FACTORIAL HepG2 Assay for human Signal Transducer and Activator of Transcription 3 (STAT3) (AID 2282963; active = hit-call score of the fitted dose curve at least 0.9, where 1 is the maximum; inactive = score below 0.9). To be noted: HepG2, Attagene cis-factorial STAT3 reporter transcription; actives raise or lower the signal. The gist of the method:
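Readout: fluorescent reporter mRNA fragments resolved by capillary electrophoresis. Setup: HepG2 transfected with MRTUs reporting endogenous transcription-factor activity, dosed 24 h. Gain or loss of signal fitted bidirectionally against DMSO control.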

Test [7] addresses Hepatocyte nuclear factor 4-alpha (Homo sapiens) (UniProt P41235). The experiment in a line: ATG_HNF4a_TRANS: Attagene TRANS-FACTORIAL HepG2 Assay for human Hepatocyte Nuclear Factor 4 alpha (HNF4a) (AID 2282982). To be noted: HepG2 HNF4a transactivation reporter, mRNA readout. Put shortly:
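Transient MRTU transfection of HepG2, 24 h dosing. Readout: reporter mRNA via RT-PCR + capillary electrophoresis, fluorescence; activity fit upward relative to DMSO control.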

Test [8] is described as follows: ATG_NF_kB_CIS: Attagene CIS-FACTORIAL HepG2 Assay for human Nuclear Factor Kappa B (NF-kB) (AID 2282991; active = hit-call score of the fitted dose curve at least 0.9, where 1 is the maximum; inactive = score below 0.9). To be noted: HepG2 Attagene cis-factorial NF-kB reporter mRNA; actives raise or lower the signal. Put shortly: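 Transient MRTU transfection of human HepG2 liver cells → 24 h chemical exposure → total RNA, oligo(dT) RT → PCR, 6-FAM primer extension, HpaI digest 2 h 37 C → CE fragment analysis. Bidirectional fitting, DMSO negative control.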

Test [9] in a line: ATG_NRF2_ARE_CIS: Attagene CIS-FACTORIAL HepG2 Assay for human Nuclear Factor Erythroid 2 Related Factor 2 (NFR2) response to Antioxidant Response Elements (ARE) (AID 2282992; active = hit-call score of the fitted dose curve at least 0.9, where 1 is the maximum; inactive = score below 0.9;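 for AC50: reporter mRNA level measured by RT-PCR and capillary electrophoresis fluorescence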). To be noted: HepG2 Attagene ARE/NRF2 reporter, transcription factor activity; actives raise or lower the signal. The gist of the method: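 Endogenous transcription factor activity in human liver HepG2 cells is tracked via a cis-element-driven reporter within a multiplexed set. mRNA induction is read by RT-PCR and capillary electrophoresis after 24 h, with DMSO as baseline.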

A short description of test [10]: ATG_Oct_MLP_CIS: Attagene CIS-FACTORIAL HepG2 Assay for human Octamer-Binding Transcription Factor (Oct) (AID 2282993; active = hit-call score of the fitted dose curve at least 0.9, where 1 is the maximum; inactive = score below 0.9). The conditions noted are these: HepG2 Attagene cis-factorial Oct reporter, mRNA; actives raise or lower the signal. The gist of the method: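 Read-out: reporter mRNA via RT-PCR plus capillary electrophoresis of 6-FAM-labelled fragments. Transiently transfected HepG2, 24 h exposure, endogenous TF activity on cis elements. Gain or loss of signal fitted relative to DMSO.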

Test [11] concerns the target Cellular tumor antigen p53 (Homo sapiens) (UniProt P04637). The experiment in a line: TOX21_p53_BLA_p3_ratio: Tox21 HCT-116 p53 Agonism Beta-lactamase Assay, Ratio, Phase 3 (AID 2283596). The gist of the method:
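Cells were seeded at 4000/well, rested 5 h at 37C, then dosed with DMSO compound solutions (217-fold dilution) for 16 h. CCF4-AM substrate was loaded for 2 h at room temperature, and the 460/530 nm emission ratio was fitted for gain of signal versus DMSO.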

Test [12] has the same target. The experiment in a line: TOX21_p53_BLA_p4_ratio: Tox21 HCT-116 p53 Agonism Beta-lactamase Assay, Ratio, Phase 4 (AID 2283601). Put shortly: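 HCT-116 p53 beta-lactamase reporter cells (4000/well) preincubated 5 h, then compound (217-fold dilution of DMSO stock) for 16 h at 37C. CCF4-AM substrate added 2 h at room temperature; 460/530 nm emission ratio fitted upward versus DMSO.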

Test [13] addresses Heat shock factor protein 1 (Homo sapiens) (UniProt Q00613). The experiment in a line: ATG_HSE_CIS: Attagene CIS-FACTORIAL HepG2 Assay for human Heat Shock Transcription Factor 1 (HSE) (AID 2282953; active = hit-call score of the fitted dose curve at least 0.9, where 1 is the maximum; inactive = score below 0.9). To be noted: HepG2 HSE cis-reporter, Attagene RNA transcription; actives raise or lower the signal. Put shortly:
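Read-out: fluorescence of reporter-specific RT-PCR fragments separated by capillary electrophoresis. HepG2 carrying transfected cis-element reporter units; 24 h dosing; activity fitted in both directions relative to DMSO baseline.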

The target of test [14] is human Peroxisome Proliferator-activated Receptor alpha (PPARa), PPARA (gene 5465) (UniProt Q07869). The experiment in a line: ATG_PPARa_TRANS: Attagene TRANS-FACTORIAL HepG2 Assay for human Peroxisome Proliferator-activated Receptor alpha (PPARa) (AID 2283001).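 For AC50: potency for gain of reporter signal over DMSO so agonist or activator.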 The gist of the method: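 Transient HepG2 transfection, GAL4-UAS reporters, NR-Gal4 chimeras; 24 h compound exposure. Readout: reporter transcripts by RT-PCR, 6-FAM primer extension, HpaI digest, capillary electrophoresis. Positive direction vs DMSO baseline.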
Chain of human Peroxisome Proliferator-activated Receptor alpha (PPARa), PPARA (gene 5465) (Q07869 whole entry, looked up, the tested form may be a part): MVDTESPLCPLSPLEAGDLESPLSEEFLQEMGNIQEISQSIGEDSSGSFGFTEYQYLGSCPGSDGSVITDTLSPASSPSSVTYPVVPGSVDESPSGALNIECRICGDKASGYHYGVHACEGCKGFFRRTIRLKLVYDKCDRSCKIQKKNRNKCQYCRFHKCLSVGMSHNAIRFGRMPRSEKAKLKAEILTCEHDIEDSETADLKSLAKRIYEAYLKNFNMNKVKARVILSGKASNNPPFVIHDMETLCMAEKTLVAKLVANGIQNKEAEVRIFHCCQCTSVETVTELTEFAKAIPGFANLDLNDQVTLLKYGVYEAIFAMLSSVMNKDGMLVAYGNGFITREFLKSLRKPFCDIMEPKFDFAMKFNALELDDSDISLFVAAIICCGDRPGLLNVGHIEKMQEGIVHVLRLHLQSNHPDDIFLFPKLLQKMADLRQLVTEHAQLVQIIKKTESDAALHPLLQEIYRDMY

The target of test [15] is human Retinoid X Receptor beta (RXRb), RXRB (gene 6257) (UniProt P28702). The experiment in a line: ATG_RXRb_TRANS: Attagene TRANS-FACTORIAL HepG2 Assay for human Retinoid X Receptor beta (RXRb) (AID 2283013). The gist of the method:
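After a 24 h incubation with test chemical, transfected HepG2 cells carrying NR-Gal4 fusions and GAL4-UAS reporter transcription units yield RNA whose reporter cDNA is FAM-labelled, HpaI-cut and sized by capillary electrophoresis; increases over DMSO are scored.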

Test [16] in a line: TOX21_p53_BLA_p2_viability: Viability Assessment in the Tox21 HCT-116 p53 Agonism Beta-lactamase Assay, Phase 2 (AID 2283591).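 Note: compound exposure lasted 16 h at 37 °C; actives lower the ATP signal meaning cytotoxicity.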 The gist of the method: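 HCT116 p53-bla cells, 4000/well, dosed after 5 h plating (217-fold dilution of DMSO stocks) and incubated 16 h at 37C. Viability taken as cellular ATP by CellTiter-Glo luminescence after 30 min RT; signal loss marks cytotoxicity.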

A short description of test [17]: TOX21_p53_BLA_p3_viability: Viability Assessment in the Tox21 HCT-116 p53 Agonism Beta-lactamase Assay, Phase 3 (AID 2283593).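 Note: cells exposed to compound for 16 h before reading.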 The gist of the method: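 HCT116 cells, 4000/well, dosed 5 h after plating by pin transfer (217-fold dilution from DMSO stock) and incubated 16 h at 37C, 5% CO2. Viability read as ATP luminescence with CellTiter-Glo after 30 min at room temperature.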

The target in test [18] is Cellular tumor antigen p53 (Homo sapiens) (UniProt P04637). The experiment in a line: TOX21_p53_BLA_p5_ratio: Tox21 HCT-116 p53 Agonism Beta-lactamase Assay, Ratio, Phase 5 (AID 2283599). The gist of the method:
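HCT-116 p53-bla cells (4000/well) plated 5 h, dosed with compound (217-fold DMSO dilution) for 16 h at 37 C; CCF4-AM substrate 2 h at room temperature. Activity is the 460/530 nm emission ratio (405 nm excitation), fitted in gain-of-signal direction versus DMSO.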

A short description of test [19]: TOX21_p53_BLA_p5_viability: Viability Assessment in the Tox21 HCT-116 p53 Agonism Beta-lactamase Assay, Phase 5 (AID 2283600). The gist of the method: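 Viability is taken from cellular ATP content, measured by luciferase luminescence in the same wells after the beta-lactamase ratio read. Cells are seeded at 4000 per well and exposed to DMSO-dissolved compounds, diluted 217-fold, for 16 h.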

A short description of test [20]: ATG_M_06_TRANS: Attagene TRANS-FACTORIAL HepG2 Assay for M06 Transcription Factor (Internal Marker) (AID 2282983). The conditions noted are these: HepG2 Attagene TRANS M06 internal marker reporter. The gist of the method:
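Human liver HepG2 cells bearing transiently transfected chimeric NR-GAL4 reporter units were treated with chemicals for 24 h. Total RNA was reverse-transcribed, reporter sequences amplified and labelled, then quantified by capillary electrophoresis. Activity was fitted upward relative to DMSO.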

Chain of Heat shock factor protein 1 (Homo sapiens) (Q00613 whole entry, looked up, the tested form may be a part): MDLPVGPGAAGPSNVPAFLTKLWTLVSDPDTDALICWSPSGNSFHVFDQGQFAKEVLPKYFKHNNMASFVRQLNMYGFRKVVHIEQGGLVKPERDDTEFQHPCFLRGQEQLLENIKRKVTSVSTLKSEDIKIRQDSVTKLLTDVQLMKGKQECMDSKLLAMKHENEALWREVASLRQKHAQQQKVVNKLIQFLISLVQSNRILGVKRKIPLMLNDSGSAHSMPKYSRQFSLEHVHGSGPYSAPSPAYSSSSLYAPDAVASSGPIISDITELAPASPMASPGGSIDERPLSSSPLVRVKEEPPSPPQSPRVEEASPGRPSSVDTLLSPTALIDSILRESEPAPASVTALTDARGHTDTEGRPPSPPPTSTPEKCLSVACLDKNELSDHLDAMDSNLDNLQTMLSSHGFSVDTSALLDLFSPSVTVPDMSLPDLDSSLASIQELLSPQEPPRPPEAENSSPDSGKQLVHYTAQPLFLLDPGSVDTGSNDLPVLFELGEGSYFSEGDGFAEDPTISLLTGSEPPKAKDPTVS
Chain of Hepatocyte nuclear factor 6 (Homo sapiens) (Q9UBC0 whole entry, looked up): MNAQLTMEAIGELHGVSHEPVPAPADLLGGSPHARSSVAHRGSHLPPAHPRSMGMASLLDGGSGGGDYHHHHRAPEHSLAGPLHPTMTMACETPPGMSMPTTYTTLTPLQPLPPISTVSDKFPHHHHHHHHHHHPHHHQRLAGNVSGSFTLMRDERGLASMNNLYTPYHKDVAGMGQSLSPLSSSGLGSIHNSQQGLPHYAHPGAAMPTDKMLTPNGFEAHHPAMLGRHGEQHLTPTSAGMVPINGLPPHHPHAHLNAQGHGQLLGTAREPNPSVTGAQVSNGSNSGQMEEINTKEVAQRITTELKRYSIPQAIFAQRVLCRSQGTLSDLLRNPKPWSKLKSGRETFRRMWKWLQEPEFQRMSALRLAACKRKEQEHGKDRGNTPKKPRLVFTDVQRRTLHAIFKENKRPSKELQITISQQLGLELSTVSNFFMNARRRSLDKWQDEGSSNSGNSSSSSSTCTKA
Chain of Hepatocyte nuclear factor 4-alpha (Homo sapiens) (P41235 whole entry, looked up): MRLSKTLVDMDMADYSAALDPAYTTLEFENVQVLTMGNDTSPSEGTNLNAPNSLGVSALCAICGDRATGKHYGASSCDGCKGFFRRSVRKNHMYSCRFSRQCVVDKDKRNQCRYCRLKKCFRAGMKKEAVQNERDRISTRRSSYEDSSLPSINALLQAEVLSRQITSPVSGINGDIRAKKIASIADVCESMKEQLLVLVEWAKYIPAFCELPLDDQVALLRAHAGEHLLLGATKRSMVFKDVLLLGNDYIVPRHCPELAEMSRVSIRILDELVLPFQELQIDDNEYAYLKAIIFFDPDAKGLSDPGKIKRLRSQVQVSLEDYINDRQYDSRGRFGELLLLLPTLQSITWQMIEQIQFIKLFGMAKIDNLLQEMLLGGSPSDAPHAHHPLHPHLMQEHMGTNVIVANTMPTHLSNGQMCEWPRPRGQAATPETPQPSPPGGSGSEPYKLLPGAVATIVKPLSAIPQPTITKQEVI
Chain of Cellular tumor antigen p53 (Homo sapiens) (P04637 whole entry, looked up): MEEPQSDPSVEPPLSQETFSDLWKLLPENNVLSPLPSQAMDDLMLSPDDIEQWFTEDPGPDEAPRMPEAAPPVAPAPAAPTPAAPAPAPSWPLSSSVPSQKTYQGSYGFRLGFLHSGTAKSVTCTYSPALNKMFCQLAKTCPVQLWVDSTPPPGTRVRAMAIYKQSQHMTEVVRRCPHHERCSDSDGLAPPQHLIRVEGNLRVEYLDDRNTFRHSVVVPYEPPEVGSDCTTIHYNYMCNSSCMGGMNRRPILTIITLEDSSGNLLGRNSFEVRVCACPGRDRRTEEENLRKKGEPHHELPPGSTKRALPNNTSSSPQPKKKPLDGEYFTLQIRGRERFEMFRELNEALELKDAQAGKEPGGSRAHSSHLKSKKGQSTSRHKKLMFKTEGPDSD
Chain of Signal transducer and activator of transcription 3 (Homo sapiens) (P40763 whole entry, looked up, the tested form may be a part): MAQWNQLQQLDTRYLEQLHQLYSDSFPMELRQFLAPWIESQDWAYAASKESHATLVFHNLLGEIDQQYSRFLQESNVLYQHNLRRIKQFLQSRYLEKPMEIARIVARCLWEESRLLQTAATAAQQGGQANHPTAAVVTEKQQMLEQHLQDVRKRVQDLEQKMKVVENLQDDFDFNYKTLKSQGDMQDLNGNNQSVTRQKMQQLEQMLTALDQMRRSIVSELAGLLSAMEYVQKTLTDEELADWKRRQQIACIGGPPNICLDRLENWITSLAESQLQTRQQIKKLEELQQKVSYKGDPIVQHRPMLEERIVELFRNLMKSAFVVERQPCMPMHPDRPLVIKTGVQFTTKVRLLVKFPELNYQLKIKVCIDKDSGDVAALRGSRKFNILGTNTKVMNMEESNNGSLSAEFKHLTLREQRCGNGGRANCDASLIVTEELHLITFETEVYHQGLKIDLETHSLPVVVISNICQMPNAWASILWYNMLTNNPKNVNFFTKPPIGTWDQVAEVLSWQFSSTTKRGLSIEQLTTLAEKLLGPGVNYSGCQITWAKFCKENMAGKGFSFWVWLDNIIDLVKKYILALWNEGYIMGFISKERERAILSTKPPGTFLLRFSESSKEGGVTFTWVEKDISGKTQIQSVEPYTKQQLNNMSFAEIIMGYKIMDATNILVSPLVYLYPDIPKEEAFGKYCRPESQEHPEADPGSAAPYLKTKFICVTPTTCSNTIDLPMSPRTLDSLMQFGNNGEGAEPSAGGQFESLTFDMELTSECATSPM
Chain of human Retinoid X Receptor beta (RXRb), RXRB (gene 6257) (P28702 whole entry, looked up, the tested form may be a part): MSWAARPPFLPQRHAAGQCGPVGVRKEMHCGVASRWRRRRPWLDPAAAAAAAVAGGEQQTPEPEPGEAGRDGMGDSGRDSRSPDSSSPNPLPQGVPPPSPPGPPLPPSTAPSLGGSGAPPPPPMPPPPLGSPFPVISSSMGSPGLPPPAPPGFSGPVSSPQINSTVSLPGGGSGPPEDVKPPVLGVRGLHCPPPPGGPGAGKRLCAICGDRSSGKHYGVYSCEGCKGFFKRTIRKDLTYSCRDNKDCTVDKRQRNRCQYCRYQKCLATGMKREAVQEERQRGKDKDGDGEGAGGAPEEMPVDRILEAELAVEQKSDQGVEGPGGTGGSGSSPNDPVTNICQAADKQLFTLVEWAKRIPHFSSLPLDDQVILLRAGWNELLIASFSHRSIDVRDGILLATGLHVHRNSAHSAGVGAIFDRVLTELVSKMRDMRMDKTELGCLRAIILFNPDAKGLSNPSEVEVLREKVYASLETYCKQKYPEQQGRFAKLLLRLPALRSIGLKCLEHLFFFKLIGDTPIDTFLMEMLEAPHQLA

Regarding `O=C(C(=O)c1ccccc1)c1ccccc1`, the compound was called inactive in test [1], in test [2], in test [3], in [4], in test [5] and in test [6]. The outcome in test [7], in [8], in test [9], in test [10], in [11] and in test [12] was inactive.
A word on the AC50: it is the concentration at which the activity in the assay is half-maximal. With `O=C(O)Cc1c[nH]c2ccccc12`, the call in test [2], in [3], in test [13], in test [4], in test [5] and in test [6] was inactive. Also, the call in [7], in test [10], in [14], in [16], in [17] and in test [11] was inactive. Besides, the result in test [18], in [19] and in test [12] was inactive. In addition, the AC50 in test [15] is 73.7 µM (active).
As for `CCCCCCCCCC/C=C/C1CC(=O)OC1=O` (stereo not given), the compound was called inactive in test [1], in [2], in test [3], in [4], in test [5] and in test [6]. In addition, the compound was called inactive in [20], in test [8], in test [10], in test [14], in test [15] and in test [16]. Moreover, the outcome in test [17], in test [11], in test [18], in test [19] and in test [12] was inactive. Also, in [9], the AC50 was 79.8 µM (active).
With `COC(OC)C(C)c1ccccc1` (stereo not given), the call in test [1], in test [2], in [13], in test [5], in test [7] and in [20] was inactive. Besides, the outcome in test [8], in test [10], in [15], in [16], in test [11] and in test [18] was inactive. The call in test [19] and in [12] was inactive.
As for `CCCCCC1CCCC(=O)O1` (stereo not given), the result in [1], in [2], in test [3], in test [13], in test [4] and in test [7] was inactive. Moreover, the compound was called inactive in [8], in test [9], in [14], in [15], in test [16] and in test [18]. The outcome in test [12] was inactive.
On to `O=S(=O)(O)c1cccc2ccccc12`, for which the outcome in test [1], in test [2], in test [5], in test [6], in [7] and in test [20] was inactive. The call in test [9], in [10], in [14], in [16], in test [11] and in test [18] was inactive. In addition, the result in [12] was inactive.
For the compound `CC(=O)c1nccs1`, the compound was called inactive in test [1], in test [2], in [3], in [13], in test [4] and in [5]. Further, the compound was classed as inactive in test [6], in test [7], in test [9], in [15], in test [17] and in [11]. For the same compound, the outcome in [18] and in test [12] was inactive.
For `O=[N+]([O-])c1ccccc1C(F)(F)F`, the result in test [1], in test [3], in test [13], in [4], in [7] and in test [9] was inactive. Also, the result in test [10], in test [14], in [17], in test [11], in test [18] and in [12] was inactive.
For the compound `O=C(CC(C(=O)OC1CCCCC1)S(=O)(=O)O)OC1CCCCC1` (stereo not given), the outcome in test [1], in test [2], in test [3], in test [13], in [4] and in [7] was inactive. Moreover, the compound was classed as inactive in test [20], in test [8], in test [9], in [10], in [15] and in [16]. In addition, the result in test [17], in test [11], in test [18], in test [19] and in [12] was inactive. Moreover, the AC50 in [14] was 35.1 µM (active).
